A selection: hits, their analogues and other compounds. The true share with any hit is near 6.5%.
LASV entry inh – qHTS for Inhibitors of binding or entry into cells for Lassa Virus | Lassa virus pseudotype entry inhibition, cell reporter | Potency, µM (top dose mostly 37.9 µM), for the others: at the highest dose activity change, negative = inhibition, hits mostly inhibitors | 300,000 tested, 1.2% active | AID 540256, 2011; calls by dose curve; tested in HEK293 cells; also: potency is read from the fitted curve at half-maximal effect; nearly all actives have a fitted effect of over 50% in size
Vaccinia Venus – qHTS for Stage-Specific Inhibitors of Vaccinia Orthopoxvirus: Venus Reporter Primary qHTS; Vaccinia virus Venus reporter expression, fluorescence; Potency, µM (doses to about 36.5 µM), without a hit: top-dose activity change, negative = inhibition, most hits filed as inhibitors; 330,000 tested, 0.46% active; calls by dose curve; tested in A549 cells; also: potency is read from the fitted curve at half-maximal effect; nearly all actives have a fitted effect of over 30% in size
Marburg entry inh – qHTS for inhibitors of binding or entry into cells for Marburg Virus | Marburg virus pseudotyped entry inhibition, cell reporter | Potency, µM (titrated, usually from 37.8 µM), for inactives: at the top dose activity change, negative = inhibition, actives largely listed as inhibitors | 300,000 tested, 1.8% active; calls by dose curve; tested in HEK293 cells; also: potency is read from the fitted curve at half-maximal effect
FMDV inh – High Throughput Screening for Foot and Mouth Disease Virus Antivirals | FMDV antiviral cell-based qHTS | Potency, µM (series often up to 57.9 µM), inactives show top-dose activity change, negative = inhibition, most hits filed as inhibitors | 410,000 tested, 1.2% active | AID 1159524, 2015; calls by dose curve; tested in HEK293T cells; also: read-out not given here; potency is read from the fitted curve at half-maximal effect; nearly all actives have a fitted effect of over 45% in size
HCMV antiviral – qHTS Assay for inhibitors of the human cytomegalovirus (HCMV). 410,000 tested, 4.5% active. HFF cells, HCMV-luciferase reporter, 72 h; active compounds read low. AID 1259415, 2018. activity change, negative = inhibition, % at 57.5 µM; in the data active = activity change below about -60%; inconclusive = no clear call, values can overlap the other calls; inactive = above about -39%
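After 16 h attachment at 37C, HFF cells received test compound and HCMV-luciferase (1 PFU/cell); reporter luminescence read 72 h later, data normalized against buffer-only and known inhibitor Salinomycin.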
VACV mCherry inh – qHTS for Stage-Specific Inhibitors of Vaccinia Orthopoxvirus: mCherry Reporter Primary qHTS; Vaccinia virus mCherry reporter infection, fluorescence; Potency, µM (series often up to 36.5 µM), without a hit: at the top dose activity change, negative = inhibition, most hits filed as inhibitors; 310,000 tested, 0.63% active; AID 720579, 2013; calls by dose curve; tested in A549 cells; also: potency is read from the fitted curve at half-maximal effect; nearly all actives have a fitted effect of over 35% in size
Numbers without * were called inactive; i = inactive; ? = inconclusive; . = no result given; + = active, no number; [ ] = another dose, or the depositor's remark. % is scaled to controls: 0 for no effect and ±100 for the full control effect.

SMILES | LASV entry inh | Vaccinia Venus | Marburg entry inh | FMDV inh | HCMV antiviral | VACV mCherry inh
O=C(CCl)N1N=C(c2cccs2)CC1c1ccco1 (stereo not given) | ? | -21% | ? | 16µM* | -97* | ?
COc1cccc(CN2CCC3(CC2)c2ccccc2[C@@H](NC(=O)c2ccccc2)[C@@H]3O)c1O | . | -9% | . | -1% | . | -24%
CCSc1nsc(NC(=O)Nc2cccc(F)c2)n1 | ? | ? | ? | ? | -98* | -17%
CCC1CCCCN1C(=O)c1cc(COc2ccc3ncccc3c2)on1 (stereo not given) | ? | -5% | ? | ? | -91* | ?
Cc1cc(NC(=O)c2ccc(NC(=O)CCS(=O)(=O)c3cccs3)cc2)ccc1Br | ? | -27% | ? | ? | -27 | -3%
Cc1ccc(OCC(=O)Nc2cccc(C(=O)OCc3cc(=O)n4nc(C)sc4n3)c2)cc1 | ? | -5%[7.34 µM] | . | 13µM* | 4 | -7%[7.34 µM]
CCOC(=O)c1cc(C)n(CC2CCC(C(=O)Nc3ccc(Cl)cc3)CC2)c1C (stereo not given) | -22%[46.1 µM] | -22%[7.34 µM] | . | ? | -80* | -23%[7.34 µM]
CC(=O)NC1=C(N2CC2C)C(=O)C(NC(C)=O)=C(N2CC2C)C1=O (stereo not given) | -12% | -11% | -8% | 2% | -11 | 0%
O=C(NC1CCCCC1)c1ccc(S(=O)(=O)N2CCCCC2)cc1 | 2.1µM* | . | 3% | -9% | -26 | .
N=c1c[n+](CC23CC4CC(CC(C4)C2)C3)[n-]o1 | -8% | -11% | 1%[46.1 µM] | -12% | -75* | .
CCOc1ccc(Cn2nnc3c(=O)[nH]c(C4CCN(C(=O)c5ccccc5)CC4)nc32)cc1 | -11%[46.1 µM] | -7% | 10%[46.1 µM] | -17% | 0 | 12%
COc1ccc2ncc(S(=O)(=O)c3ccccc3)c(N3CCN(c4ccccc4)CC3)c2c1 | ? | -16% | ? | ? | -68* | -29%
Cc1ccc(NCc2cccn2-c2nnc(N3CCC(C(=O)NCCc4ccc(Cl)cc4)CC3)s2)cc1 | . | ? | 2%[46.1 µM] | 0% | ? | ?
COc1ccccc1N1CCN(CCCCCCOc2ccc(F)cc2)CC1 | ? | -21% | 18µM* | ? | ? | -2%
COc1ccc(C(CC(=O)Nc2ccc(F)c(Cl)c2)N2Cc3ccccc3C2=O)cc1OC (stereo not given) | -6%[46.1 µM] | -7% | . | 37% | -9 | 5%
COc1cc(/C=N/n2nnnc2N)ccc1OCc1c(C)no[n+]1[O-] | 13% | ? | ? | 0% | -9 | ?
O=C(NC1CCCC1)c1ccc2c(c1)N(Cc1ccccc1F)C(=O)c1ccccc1S2 | -15%[46.1 µM] | -7% | . | -13% | ? | -10%
CC(=O)C1=C(c2ccccc2)N(C(C)=O)n2c(nnc2C2CCCCC2)S1 | ? | -6%[7.34 µM] | . | -27% | -95* | -13%[7.34 µM]
COC(=O)c1cc2c(c3c4cc(OC)ccc4n(C(=O)c4ccccc4)c13)C(=O)N(Cc1ccco1)C2 | . | . | . | . | -24 | .
CC(C)C1C(=O)N2CCC[C@H]2[C@]2(O)O[C@](NC(=O)[C@@H]3C=C4c5cccc6[nH]cc(c56)C[C@H]4N(C)C3)(C(C)C)C(=O)N12 (stereo not given in full) | . | 15% | . | 0% | . | -11%
Cc1cccc(N(CC(O)Cn2c3ccccc3c3ccccc32)S(=O)(=O)c2ccc(F)cc2)c1 (stereo not given) | ? | -16% | ? | ? | -107* | -14%
Cc1cccc(NC(=S)N(CCN2CCOCC2)Cc2cc3cc4c(cc3[nH]c2=O)OCO4)c1 | . | -6% | -16%[46.1 µM] | -12% | -21 | -14%
Cc1cc(C(=O)CCl)c(C)n1CCc1ccc(F)cc1 | ? | -2% | ? | 28µM* | -83* | -8%
C=C1NN(C(C)C(=O)O)C(=O)N1c1ccc(OCc2ccccc2)cc1 (stereo not given) | . | -8% | . | . | . | -18%
CCOC(=O)c1cnc2ccc(OC(F)(F)F)cc2c1Nc1ccccc1C(=O)O | -19%[46.1 µM] | -8% | 14%[46.1 µM] | -21% | -6 | 9%
COC(=O)c1cn(C(=O)c2ccc(C)cc2)c2ccccc12 | . | . | . | -2% | -7 | .
O=C1NC(=O)C2(CCCc3ccc(N(CCO)CCO)cc32)N1 (stereo not given) | . | . | . | . | 3 | .

Screening data: PubChem, National Center for Advancing Translational Sciences (NCATS)
